An excerpt weighted towards active compounds, which were near 19% of everything screened.
HT1080-NT tox: kills 2HG-producing HT-1080-NT fibrosarcoma cells; HT-1080-NT fibrosarcoma viability, CellTiter-Glo ATP luminescence, 48 h; Potency, µM (titrated, usually from 46.1 µM), without a hit: at the top dose activity, negative = less viability, actives largely listed as cytotoxic; 1.6% of 360,000 active;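 further: NT is the 2HG producing partner of a matched IDH1 knockdown line; potency means the concentration at half of the fitted maximal effect; 0% = DMSO-treated cells and -100% = media-only wells without cells; nearly all actives have a fitted effect of over 55% in size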
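A 48-hour cytotoxicity screen used HT-1080-NT cells plated 2 hours before compound delivery. ATP-based CellTiter-Glo luminescence measured viability, normalized to DMSO and no-cell controls.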
DT40 TDP1 no CPT: qHTS for Inhibitors of human tyrosyl-DNA phosphodiesterase 1 (TDP1): qHTS in cells in absence of CPT. 15% of 420,000 active. Potency, µM (titrated, usually from 46.2 µM), for the others: at the highest dose activity change, negative = growth inhibition, usual class: inhibitors. DT40 Tdp1-/- hTDP1 cells, no CPT, ATP luminescence, 48 h; further: potency means the concentration at half of the fitted maximal effect; nearly all actives have a fitted effect of over 55% in size
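DT40 Tdp1-/-;hTDP1 cells, no CPT (DMSO vehicle only), 400 cells/well; compounds pin-transferred; ≥48 hr, 37 °C; CellTiter-Glo 30 min RT dark, luminescence read.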
IL-1B inflam inh: inflammasome signaling inhibition, IL-1 beta readout | activity change, % at 57.5 µM | THP-1 LPS/ATP IL-1B secretion, AlphaLISA, 16 h; active compounds read low | 4.7% of 360,000 active; in the data active means activity change below about -50%; inconclusive means mostly about -30% to -49%
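THP-1 cells pretreated 1 hr with compounds (up to 57.5 uM final), then stimulated with LPS (250 ng/mL final) plus ATP (1.25 mM final); secreted IL-1B measured by AlphaLISA after 16 hr, decreased signal indicating inhibition.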
DT40 TDP1 CPT: DT40-hTDP1 cell growth loss with CPT; chicken DT40 Tdp1-/-;hTDP1 cells + 20 nM CPT, ATP luminescence, 48 h; Potency, µM (highest dose often 46.2 µM), inactives show at the top dose activity change, negative = growth inhibition, most hits filed as inhibitors; 12% of 420,000 active; AID 686979; further: potency means the concentration at half of the fitted maximal effect; nearly all actives have a fitted effect of over 55% in size
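Chicken DT40 Tdp1-/- cells complemented with human TDP1, 400 cells/well, exposed to compounds plus 20 nM camptothecin for at least 48 h at 37 C; viability read as ATP content by CellTiter-Glo luminescence.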
HT1080 IDH1KD tx: kills HT-1080 cells with IDH1 knockdown; 2% of 360,000 active; HT-1080 IDH1 knockdown viability, ATP luminescence, 48 h; Potency, µM (titrated, usually from 46.1 µM), inactives show at the top dose activity, negative = toxicity, usual class: cytotoxic;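 further: potency means the concentration at half of the fitted maximal effect; 0% = DMSO wells and -100% = cell-free medium wells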
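Knockdown cells (IDH1KD HT-1080) received compounds 2 h after plating at 750 cells/well and were kept 48 h at 37 °C in 5% FBS RPMI. A CellTiter-Glo luminescence read gave % activity for curve fitting.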
* = called active by the depositor; ? = inconclusive; nt = no result shown; [ ] = dose if it differs, or a comment. Unless noted, the call rests on the fitted dose curve; in most records, active means well fitted curve in the direction sought with a large enough effect; inconclusive means small, poorly fitted or top-dose-only effect, or another doubt; inactive means no such curve, though single readings can be large; an effect the other way counts as inactive or inconclusive. Unless noted, on the % scale 0 is the no-effect control and ±100 the full control effect.

SMILES	HT1080-NT tox	DT40 TDP1 no CPT	IL-1B inflam inh	DT40 TDP1 CPT	HT1080 IDH1KD tx
CCN(CC)CCNC(=O)C12CC3CC(CC(C3)C1)C2	2%	2%	-2	-1%	6%
CCN(CC)C(=O)C1=C(C)N(Cc2ccc(C(C)(C)C)cc2)C(=O)C(CC(=O)NCc2cccs2)C1 (centres undefined)	-11%	23µM*	?	23µM*	-1%
c1ccc2c(c1)CCCN2	nt	6%	nt	4%	nt
CC1CCCCC1Nc1ncnc2sccc12 (centres undefined)	-5%	?	11	18µM*	-5%
O=C(/C=C/c1ccc(O)c(O)c1)O[C@H]1C[C@@](O)(C(=O)O)CC(O)C1O (some centres undefined)	nt	-8%	nt	-1%	nt
CCOc1ccc(N(CC(=O)NC2CCCC2)S(=O)(=O)c2c(C)noc2C)cc1	0%	-27%	-2	-29%	6%
O=C1C(Cl)=C(N2CCCCC2)C(=O)C(Cl)=C1c1cnc(N2CCCCC2)s1	?	0.92µM*	-71*	0.92µM*	16µM*
CCOc1ccc(C(=O)NCCc2csc(-c3ccc(C(F)(F)F)cc3)n2)cc1OCC	nt	15µM*	nt	?	nt
CN(c1ccccc1)S(=O)(=O)c1cccc(NC(=O)Cc2n[nH]c(=O)c3ccccc23)c1	-1%	12µM*	77	13µM*	-2%
CCC(=O)N1CCc2cc(S(=O)(=O)CCC(=O)Nc3nc(C)cs3)ccc21	-4%	?	-58*	?	-6%
CC(C)(C)c1ccc(OCc2ccc(C(=O)N/N=C/c3ccc([N+](=O)[O-])cc3)o2)cc1	-28%	21µM*	-18	18µM*	?
c1ccc(N2CCN(c3ncnc4sc5c(c34)CCC5)CC2)cc1	-10%	21µM*	-7	21µM*	-7%
CC(C)N1CCC(N2CCN(Cc3ccc(-c4ccccc4Cl)o3)CC2CCO)CC1 (centres undefined)	?	?	?	?	-13%
O=C(O)c1c(Cl)cccc1Nc1ccccc1	-5%	23µM*	-3	-10%	-3%
CCOC(=O)c1cn(Cc2cccc(Cl)c2)nn1	6%	-5%	-3	1%	5%
COc1ccc(CC(=O)Nc2c(C(=O)N3CCN(c4ccccc4)CC3)oc3ccccc23)cc1OC	-20%	?	-26	?	-12%
Fc1ccc(-n2ncc3c(N4CCN(Cc5ccccc5)CC4)ncnc32)cc1	nt	-21%	nt	-12%	nt
Cc1cc(C)nc(SCC(=O)Nc2ncc(Cc3cccc(Cl)c3Cl)s2)n1	3%	18µM*	8	23µM*	-4%
O=C1NC(=O)C2(CCCc3ccccc32)N1 (centres undefined)	0%	-11%	2	-6%	3%
COc1ccc2nc(C)cc(Nc3ccc(N4CCN(C)CC4)cc3)c2c1	?	3.3µM*	-106*	4.6µM*	?
O=C(NCc1cccnc1)/C(=C/c1ccc(-c2cccc(Cl)c2)o1)S(=O)(=O)c1ccccc1	-8%	?	-106*	?	-2%
Oc1ccccc1C(Nc1nccs1)c1ccc2cccnc2c1O (centres undefined)	?	2.6µM*	68	3.7µM*	7.3µM*
O=C(Nc1ccc(Nc2ccccc2)cc1)C1CC1	6%	6.5µM*	-29	7.3µM*	-10%
COc1cccc(CNC(=O)CCC2CCCN(c3cc(C)nc(N)n3)C2)c1 (centres undefined)	22%	2%	-2	0%	20%
CC1(c2ccc(Cl)cc2)NC(=O)N(CC(=O)N2CCc3ccccc32)C1=O (centres undefined)	-1%	?	13	26µM*	-9%
SMILES	HT1080-NT tox	DT40 TDP1 no CPT	IL-1B inflam inh	DT40 TDP1 CPT	HT1080 IDH1KD tx
COc1ccc(CNC(=O)C2(CC3CC(c4ccccc4)=NO3)CCN(C(=O)OC(C)(C)C)CC2)cc1 (centres undefined)	0%	?	-10	?	7%
O=S(=O)(O)CC(S)CS (centres undefined)	nt	4.7µM*	nt	8.4µM*	nt
O=C(c1ccc2c(=O)n(-c3ccccc3)c(=S)[nH]c2c1)N1CCN(c2ccccc2)CC1	1%	12µM*	24	15µM*	-9%
Cc1ccc(S(=O)(=O)n2c(CN3CCCC(C)C3)nc3ccccc32)cc1 (centres undefined)	8%	-23%	-51*	2%	-2%
Cc1c(CCC(=O)NCCc2ccc(Cl)cc2)c(=O)oc2c(C)c(O)ccc12	nt	-20%	nt	?	nt
COc1cccc(/C=C2\SC(=S)N(CCC(=O)NCCc3ccc(O)cc3)C2=O)c1	?	?	-85*	18µM*	?
COc1cccc(-c2nnc3sc(-c4cccs4)nn23)c1	5%	16µM*	?	15µM*	4%
COC(=O)C1=C(C)N(Cc2ccccc2)C(=NCc2cc(OC)c(OC)c(OC)c2)N[C@H]1CCc1ccccc1	-3%	16µM*	-58*	21µM*	-4%
COc1cc(CCNC(=O)c2ccccc2NC(=O)C2=C(C)OCCS2)cc(OC)c1OC	?	?	-16	-67%	-12%
Cc1ccc(S(=O)(=O)NC2CCCCC2)c(C)c1NS(C)(=O)=O	-4%	-14%	-8	-3%	?
O=C(C1CCCN1S(=O)(=O)c1ccc(Cl)c(Cl)c1)N1CCOCC1 (centres undefined)	10%	-13%	-23	-16%	14%
COc1ccc(-c2cc(C(F)(F)F)nc(SCCC(=O)Nc3cc(C)on3)n2)cc1	0%	-14%	21	-16%	-3%
Cc1n[nH]c(=O)c2c(NC(=O)CSc3nn(-c4ccccc4)c(=S)s3)oc(C)c12	-7%	-10%	12	-4%	-19%
COC(=O)C1(C(=O)OC)c2cc3c(cc2CN(S(=O)(=O)c2ccc(C)cc2)C1CC(C)=O)OCO3 (centres undefined)	0%	2%	-29	-9%	-7%
COc1ccc(Cl)cc1-n1cc(-c2ccccc2)nc1SCC(=O)Nc1ccc(C)cc1	nt	18µM*	nt	?	nt
CCCn1c(NC(=S)Nc2ccccc2)nc2ccccc21	-5%	?	-26	?	-6%
CC(C)Oc1ccc(N2CC(C(=O)Nc3ccc(N4CCOCC4)cc3)CC2=O)cc1 (centres undefined)	-8%	?	19	?	0%
Cc1nn(-c2cc(Cl)ccc2Cl)c(C)c1C(=O)O	3%	-2%	0	7%	8%
O=C(CCc1nnc(Cc2ccc(-c3ccccc3)cc2)o1)NCCc1cccnc1	-7%	18µM*	0	?	-3%

High-throughput results deposited in PubChem BioAssay by National Center for Advancing Translational Sciences (NCATS).
